Experimental data taken from PMC12670160, “A drug-repurposing screen of FDA- and EMA-approved drugs identifies two NF-κB inhibitors active against eumycetoma” (Journal of Antimicrobial Chemotherapy, 2025).
Where a name gives a salt, the structure may show the parent alone. Read-outs that look alike come from different tables or passages of the source. Among all 5,300 compounds or so, about 130 (2.5%) showed an effect of 50% or more. What follows is part of a selection rich in strong results, with near analogues and random picks from the rest.

Tested on: M. mycetomatis strain mm55
Details: primary screen, metabolic activity vs growth control, 96 h, 2 µM, inhibitor

Compound | % viability [%] | % viability (Madurella mycetomatis metabolic activity at 2µM (%)) [%]
CN1C(=O)N[C@H](Cc2c[nH]c3c(Cl)cccc23)C1=O [ONC0000938, necrostatin 2] | 58.02 | 
N[C@H](Cc1ccccc1)C(=O)O [ONC0002457, dphenylalanine] | 101.3 | 
NC(C(=O)O)c1ccc(C(=O)O)c(O)c1 (stereo not drawn) [ONC0002596, 4carboxy3hydroxyphenylglyciners] | 58.45 | 
O=C(c1ccc(Cl)cc1)N(Cc1ccccc1)C1CCCCC1 [ONC0001245, fpszm1] | 58.23 | 
Nc1ccc(C(=O)Oc2ccccc2)c(O)c1 [ONC0003304, phenyl aminosalicylate] | 56.4 | 
Fc1ccc(-c2nc(-c3c(F)cccc3F)[nH]c2-c2ccncc2)cc1 [ONC0000887, ta01] | 46.48 | 
CC[C@H](c1ccc(O)cc1)[C@@H](CC)c1ccc(O)cc1 [ONC0003849, hexestrol] | 49.29 | 
O=C1c2ccccc2-n2c1nc1ccccc1c2=O [ONC0003517, tryptanthrin] | 43.27 | 
CC(C)(O)c1ccn2c(-c3ccc(F)c(-c4ccc(F)cc4C#N)c3)cnc2c1F [ONC0001920, tp003] | 78.09 | 
CCCCCCCCCCCCCCOS(=O)(=O)O [ONC0003317, sodium tetradecyl sulfate] | 84.61 | 
C=C[C@H]1C[N@@]2CC[C@H]1C[C@H]2[C@H](O)c1ccnc2ccc(OC)cc12 [ONC0003402, quinine] | 78.04 | 
N#Cc1cn([C@@H]2O[C@H](CO)[C@@H](O)[C@H]2O)c2ncnc(N)c12 [ONC0003230, toyocamycin] | 99.22 | 
O=C(O)CN(CCN(CC(=O)O)CC(=O)O)CCN(CC(=O)O)CC(=O)O [ONC0005602, pentetic acid] |  | 107.7
C=CCOC(Cn1ccnc1)c1ccc(Cl)cc1Cl (stereo not drawn) [ONC0005416, enilconazole sulfate] | 2.508 | 
Cc1ccc2c(c1CCC(=O)O)CC[C@@H](NS(=O)(=O)c1ccc(Cl)cc1)C2 [ONC0001303, terutroban] | 45.19 | 
COC(=O)C1=C(C)NC(C)=C(C(=O)O[C@@H]2CCCN(Cc3ccccc3)C2)[C@@H]1c1cccc([N+](=O)[O-])c1 (racemic) [ONC0004618, benidipine hydrochloride] | 66.69 | 
O=C(CNC(=O)c1cccc(C(F)(F)F)c1)N[C@@H]1CCN(Cc2ccc(Cl)cc2)C1 [ONC0002608, teijincompound1] | 76.98 | 
[H]/N=C(/N)N/C(=N/[H])NCCc1ccccc1 [ONC0000619, phenformin hydrochloride] | 104.4 | 
NCCCCCCCCCCNS(=O)(=O)c1cccc2c(Cl)cccc12 [ONC0002708, a7] | 47.48 | 
CNCC(O)c1ccc(O)cc1 (stereo not drawn) [ONC0005413, oxedrine] | 69.09 | 

Compound | % viability [%] | % viability (Madurella mycetomatis metabolic activity at 2µM (%)) [%]
CC(C)(C)c1cc(C(C)(C)C)c2c(c1)C(O)(C(F)(F)F)C(=O)O2 (stereo not drawn) [ONC0001539, racbhff] | 123.7 | 
CCC(=O)O[C@@H]1CC(=O)O[C@H](C)C/C=C/C=C/[C@H](OC(C)=O)[C@H](C)C[C@H](CC=O)[C@H](O[C@@H]2O[C@H](C)[C@@H](O[C@H]3C[C@@](C)(OC(C)=O)[C@@H](OC(=O)CC)[C@H](C)O3)[C@H](N(C)C)[C@H]2O)[C@H]1OC [ONC0000277, midecamycin acetate] | 81.75 | 
C=C1C(=O)O[C@@H]2[C@H]3O[C@]3(C)CC/C=C(\C)CC[C@@H]12 [ONC0002950, parthenolidealternatestereo] | 150.2 | 
CCc1cc(-c2n[nH]c(C)c2-c2ccc3c(c2)OCCO3)c(O)cc1O [ONC0003616, cct018159] | 49.48 | 
C#C[C@]1(OC(=O)CCCCCC)CC[C@H]2[C@@H]3CCC4=CC(=O)CC[C@@H]4[C@H]3CC[C@@]21C [ONC0000267, norethisterone enanthate] | 63.38 | 
O=C(O)C=C1NN(Cc2nc3cc(C(F)(F)F)ccc3s2)C(=O)c2ccccc21 [ONC0005526, zopolrestat] | 123.5 | 
Cc1cc(CCC[C@H](CC(=O)NO)C(=O)N[C@H](C(=O)N[C@H](C)c2ccccc2)C(C)(C)C)ccc1-c1ccccc1 [ONC0002525, uk356618] | 62.33 | 
CC(O)c1cc(C(=O)N[C@@H](C)Cn2ccc(-c3ccc(C#N)c(Cl)c3)n2)[nH]n1 (stereo partly drawn) [ONC0005059, odm201] | 86.36 | 
O[C@H](CNC[C@@H](O)[C@H]1CCc2cc(F)ccc2O1)[C@@H]1CCc2cc(F)ccc2O1 [ONC0004039, nebivolol hydrochloride] | 98.08 | 
CC(C)[C@@H]1CC[C@@H](C)C[C@@H]1P(=O)(c1ccccc1)c1ccccc1 [ONC0003951, dpo1] | 47.19 | 
C[C@@]1(O)[C@H](O)[C@@H](CO)O[C@H]1n1cnc2c(=O)[nH]c(N)nc21 [ONC0005603, 2cmethylguanosine] | 96.86 | 
COC(=O)CC1CC(c2ccc(O)cc2)=NO1 (stereo not drawn) [ONC0001839, iso1] | 78.97 | 
CN/C(=N/CCSCc1nc[nH]c1C)NC#N [ONC0000657, cimetidine] | 137.7 | 
O=C1C2CC=CCC2C(=O)N1SC(Cl)(Cl)Cl (stereo not drawn) [ONC0003351, captan] | 76.61 | 
CC/C(=C(\c1ccc(O)cc1)c1ccc(OCCN(C)C)cc1)c1ccccc1 [ONC0002197, afimoxifene] | 79.17 | 
CCOC(=O)c1c2c3c(cccc3[nH]c1=O)C(=O)c1ccccc1-2 [ONC0001061, nqdi1] | 43.7 | 
C=C[C@H]1C[N@@]2CC[C@H]1C[C@@H]2[C@@H](O)c1ccnc2ccc(OC)cc12 [ONC0003347, quinidine gluconate] | 101.1 | 
CC(=O)NC1[C@@H](O)OC(CO)[C@@H](O)[C@H]1O (stereo partly drawn) [ONC0002960, nacetylmannosamine] | 104.5 | 
CC(=O)O[C@]1(C(C)=O)CCC2C3C[C@H](C)C4=CC(=O)CC[C@]4(C)C3CC[C@@]21C (stereo partly drawn) [ONC0000456, medroxyprogesterone acetate] | 83.76 | 
C/C=C1\NC(=O)[C@H]2CSSCC/C=C/[C@H](CC(=O)N[C@H](C(C)C)C(=O)N2)OC(=O)[C@H](C(C)C)NC1=O [ONC0000722, romidepsin] | 49.6 | 

Compound | % viability [%] | % viability (Madurella mycetomatis metabolic activity at 2µM (%)) [%]
CC(=O)Nc1ccccc1 [ONC0000688, acetanilide] | 114.7 | 
CC1(C)[C@@H]2C[C@@H](O)[C@@](C)(O)[C@H]1C2 [ONC0002949, 266trimethylbicyclo311heptane23diol] | 64.26 | 
C/C(=C\c1csc(C)n1)[C@H]1C[C@@H]2O[C@]2(C)CCC[C@H](C)[C@H](O)[C@@H](C)C(=O)C(C)(C)[C@H](O)CC(=O)O1 [ONC0004615, patupilone epo906 epothilone b] | 75.3 | 
O=C(Nc1cnccc1Cl)N1CCN(Cc2ccc3c(c2)OC(F)(F)O3)CC1 [ONC0001299, jnj42165279] | 60.28 | 
CCOc1ccc2nc(SCCN3CCOCC3)[nH]c2c1 [ONC0001849, fabomotizole hydrochloride] | 108.3 | 
CCCCCCCCCCCCCCCCCC(=O)OCC(O)[C@H]1OC[C@H](O)[C@H]1O (stereo partly drawn) [ONC0002989, sorbitanmonostearate] | 79.74 | 
c1ccc2c(Cc3c[nH]c4ccccc34)c[nH]c2c1 [ONC0003447, diindolylmethane] | 68.22 | 
[H]/N=C(/N)c1ccc(NCc2nc3cc(C(=O)N(CCC(=O)O)c4ccccn4)ccc3n2C)cc1 [ONC0004940, bibr 953 dabigatran etexilate pradaxa] | 81.22 | 
C[C@]12C=CC(=O)C=C1CCC1C2[C@@H](O)C[C@@]2(C)C1CC[C@]2(O)C(=O)COP(=O)(O)O (stereo partly drawn) [ONC0004116, prednisolone sodium phosphate] | 116.3 | 
Cc1ccc(-c2ccc(C)cn2)nc1 [ONC0002143, abametapir] | 65.91 | 
CCCCCCCC/C=C/C(=O)O [ONC0003676, trans2undecenoic acid] | 70.7 | 
CC(C)N[C@H]1CCn2c(=O)[nH]c3cccc(c32)[C@@H]1O [ONC0003872, zilpaterol] | 87.84 | 
Nc1nc2c(ncn2[C@@H]2O[C@H](CO)[C@@H](O)[C@H]2O)c(=S)[nH]1 [ONC0004689, thioguanosine] | 121.6 | 
C[C@H]1CC2C([C@@H](O)C[C@@]3(C)C2CC[C@]3(O)C(=O)COC(=O)CCC(=O)O)[C@@]2(C)C=CC(=O)C=C12 (stereo partly drawn) [ONC0003156, methylprednisolone sodium succinate] | 82.41 | 
CCNC(=O)c1[nH]nc(-c2cc(Cl)c(O)cc2O)c1-c1ccc(OC)cc1 [ONC0005116, ver49009] | 88.78 | 
On1ncc(C2CCNCC2)c1-c1cccc(-c2ccccc2)c1 [ONC0002501, php501 trifluoroacetate] | 45.31 | 
CNCCN(C)Cc1c[nH]nc1-c1ccc(O[C@H]2C[C@H](OCCC3CCOCC3)C2)cc1.Cl [ONC0000962, epz020411 hydrochloride] | 79.33 | 
CN1C(C(=O)Nc2ccccn2)C(=O)c2sccc2S1(=O)=O (stereo not drawn) [ONC0002886, tenoxicam] | 126.3 | 
CC(C)NCC(O)c1ccc(N)c(C#N)c1 (stereo not drawn) [ONC0003014, cimaterol] | 76.31 | 
CC(C)n1c(/C=C/[C@@H](O)C[C@@H](O)CC(=O)O)c(-c2ccc(F)cc2)c2ccccc21 (racemic) [ONC0004817, fluvastatin sodium lescol] | 110.8 | 
